# A selection: hits, their analogues and other compounds. The true share with any hit is near 7.9%.
# Her2 expr inh – lowers expression of human Her2 kinase. HER2 level % of control, % at 10 µM. 65,000 tested, 0.69% active. SKBR-3 HER2 protein level, AlphaScreen, 18-24 h; active compounds read low. P04626;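 active = HER2 level under 5% of the carrier-only control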;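 note: 100% = DMSO carrier and 0% = 500 nM PU-H71 HSP90 inhibitor; lower value means stronger loss of Her2 protein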
# Target sequence (P04626 whole entry, looked up): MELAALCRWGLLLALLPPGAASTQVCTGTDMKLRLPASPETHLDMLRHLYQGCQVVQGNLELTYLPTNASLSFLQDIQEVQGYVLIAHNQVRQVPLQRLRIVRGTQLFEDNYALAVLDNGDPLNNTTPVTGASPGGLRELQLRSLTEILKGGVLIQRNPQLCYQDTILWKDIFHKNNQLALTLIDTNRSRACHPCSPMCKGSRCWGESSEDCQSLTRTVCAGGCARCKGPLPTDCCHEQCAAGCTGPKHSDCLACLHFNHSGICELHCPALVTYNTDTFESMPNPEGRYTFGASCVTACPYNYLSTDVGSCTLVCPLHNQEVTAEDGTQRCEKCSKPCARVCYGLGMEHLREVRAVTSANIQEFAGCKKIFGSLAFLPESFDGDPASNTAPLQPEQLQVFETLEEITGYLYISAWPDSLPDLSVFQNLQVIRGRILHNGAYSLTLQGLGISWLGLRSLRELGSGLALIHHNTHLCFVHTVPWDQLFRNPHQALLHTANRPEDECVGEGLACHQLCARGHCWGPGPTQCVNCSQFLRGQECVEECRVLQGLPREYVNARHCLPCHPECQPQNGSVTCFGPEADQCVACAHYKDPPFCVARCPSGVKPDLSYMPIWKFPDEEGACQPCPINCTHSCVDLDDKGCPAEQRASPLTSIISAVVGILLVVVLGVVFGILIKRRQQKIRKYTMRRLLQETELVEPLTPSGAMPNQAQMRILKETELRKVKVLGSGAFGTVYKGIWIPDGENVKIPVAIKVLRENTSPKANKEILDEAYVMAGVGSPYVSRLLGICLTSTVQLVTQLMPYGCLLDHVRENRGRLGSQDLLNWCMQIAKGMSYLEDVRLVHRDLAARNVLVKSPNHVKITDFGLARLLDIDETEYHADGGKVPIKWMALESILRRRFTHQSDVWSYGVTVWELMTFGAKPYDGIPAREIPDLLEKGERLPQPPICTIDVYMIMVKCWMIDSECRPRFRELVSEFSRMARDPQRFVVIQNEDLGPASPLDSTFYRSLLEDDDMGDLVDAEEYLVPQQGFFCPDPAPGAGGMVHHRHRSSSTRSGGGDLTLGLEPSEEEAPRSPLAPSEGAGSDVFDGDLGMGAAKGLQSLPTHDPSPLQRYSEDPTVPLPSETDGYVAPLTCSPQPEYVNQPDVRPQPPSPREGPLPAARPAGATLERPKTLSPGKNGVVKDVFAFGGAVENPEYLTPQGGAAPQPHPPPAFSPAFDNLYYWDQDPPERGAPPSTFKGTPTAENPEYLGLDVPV
# PLAP activator – human PLAP activation. P05187. purified PLAP enzyme, luminescent substrate read-out; active compounds read high. activation fold at 20 µM. 96,000 tested, 1.2% active. AID 696; in the data active = activation fold above about 2
# Cav32 inh – inhibitors of human Cav3.2 T-type calcium channel; O95180; Cav3.2-expressing cells, Fluo-4 calcium fluorescence FDSS; active compounds read low; B-score at 10 µM; 100,000 tested, 4% active;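 active = single-dose well whose peak fluorescence ratio is a statistical outlier from its plate by either plate-standardised score or position-corrected B-score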
# M1 agonist – activates the M1 muscarinic receptor. CHO-M1 cells, Fluo-4 calcium fluorescence, agonist mode; active compounds read high. B-score at 10 µM. 64,000 tested, 3% active;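 active = fluorescence rise, raw or as B-score row- and column-corrected plate score, outside the 99.7% band of its plate's samples, either direction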
# M1 antagonist – M1 muscarinic receptor (rat) antagonism; B-score at 10 µM; CHO-M1 cells, Fluo-4 calcium, ACh EC80 antagonist mode; active compounds read low; 64,000 tested, 3.4% active; P08482; AID 628;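 active = calcium fluorescence response, raw or row-and-column corrected B-score, differing from the plate sample mean either way at a set confidence level, mostly lower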
# M1 antag confirm – confirmation of rat M1 muscarinic receptor antagonists; shares compounds with M1 antagonist; CHO-M1 cells, Fluo-4 calcium, ACh EC80 antagonism; active compounds read low; calcium response (max-min fluorescence) at 10 µM; 1,700 tested, 43% active; AID 677;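 active = calcium response below the same-plate mean of wells given acetylcholine alone at its 80%-effect dose, minus 3 SD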;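 note: raw fluorescence intensity difference in arbitrary instrument units and not normalized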
# mGluR4 antag – acts on human mGluR4 in M1 antagonist selectivity test | fluorescence response (max-min) at 10 µM | 1,700 tested, 0.9% active | CHO-mGluR4 calcium flux, Fluo-4 fluorescence, glutamate EC80; active compounds read low | shares compounds with M1 antagonist;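 active = fluorescence response below the plate's average for near-maximal glutamate wells, less 3 SD of those wells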;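 note: raw unnormalized fluorescence span taken in the window right after glutamate addition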
# Numbers without * were called inactive; / = no result shown.
SMILES,Her2 expr inh,PLAP activator,Cav32 inh,M1 agonist,M1 antagonist,M1 antag confirm,mGluR4 antag
Cn1c(=O)c2c(nc(CN3CCN(c4cccc(Cl)c4)CC3)n2CCc2ccccc2)n(C)c1=O,10,/,-2.4,-1.8,0.27,/,/
O=C(Nc1cccc(Cl)c1)N(CCN1CCOCC1)Cc1cccc(Cl)c1,106,1.9,-1.3,1,-2.4*,255*,227
COC/C=C/C1=CC2=CC(=O)C(C)(OC(=O)c3cnc4ccccc4n3)C(=O)C2=CO1 (centres undefined),/,/,-0.84,/,/,/,/
O=C1CSc2ccccc2N1Cc1ccccc1F,116,0.9,-1.1,1.2,0.79,/,/
O=[N+]([O-])c1cc(C(F)(F)F)ccc1Sc1ccc2ccccc2n1,/,1,0.45,/,/,/,/
CCN(CC)CCN(C)Cc1ccc(Br)cc1,/,1.5,-3.5,/,/,/,/
CSc1nc2ccccc2n1C(=O)NC1CCCCC1,69,1,-0.19,-0.019,-4.3*,581,200
CCCC[C@@H]1CCCO[C@@](C(=O)NCc2ccccn2)(C(F)(F)F)C1,/,/,-1.2,/,/,/,/
CC(C)n1c(-c2ccco2)csc1=Nc1cccnc1,95,0.8,-5.2*,-0.23,-3.3*,471*,194
COc1ccc(CC(=O)NNC(=S)Nc2ccc(Br)cc2)cc1,/,1.2,-2.1,/,/,/,/
CCOCCCn1c(=N)c(C(N)=S)cc2c(=O)n3cccc(C)c3nc21,70,1.3,/,-0.74,-4.1*,516,248
COc1ccc(-c2noc(CCC(=O)NCC3CCN(Cc4cccc(C)c4)CC3)n2)cc1,44,1.7,-3,3.4,-3.6*,399*,240
Clc1ccc(-n2nnnc2-c2ccccc2)cc1Cl,152,0.7,-1.2,0.35,-2.6*,516,250
N=c1c2c(-c3ccccc3)c(-c3ccccc3)n(Cc3ccco3)c2ncn1CCN1CCOCC1,49,1.7,-11*,-1.1,-7.2*,360*,252
CCOC(=O)N1CCN(C(=O)C2CCC(C(=O)N3CCN(C(=O)OCC)CC3)CC2)CC1 (centres undefined),92,/,/,0.0027,1.7,/,/
CCCN1C2CCCC1CC(NC(=O)c1ccccc1F)C2 (centres undefined),96,0.8,-0.097,-1.2,-3.7*,567,236
O=C(Nc1ccc(S(=O)(=O)Nc2ccc(Cl)cc2)cc1)C1CCCO1 (centres undefined),143,0.8,-1.9,-0.15,-1.1*,575,297
CCOC(=O)c1[nH]c(C)c(C(=O)NCc2ccc(Cl)cc2)c1C,95,0.8,-0.35,0.09,0.5,/,/
c1ccc(-c2nn3c(-c4ccncc4)nnc3s2)nc1,92,/,/,-0.85,-1.4,/,/
N#CCSc1ncccc1-c1nc2ccccc2[nH]1,/,/,0.097,/,/,/,/
N#CC1=C(N)N2C(=C(C#N)C13CCN(Cc1ccccc1)CC3)Nc1ccccc12,45,1.5,0.049,-0.43,-3.4*,405*,187
c1cncc(CNc2ccc3c(c2)OCO3)c1,/,1.8,0.56,/,/,/,/
CCc1ccc(C(=O)N2CCN(c3ccc(F)cc3)CC2)s1,96,0.9,-1.8,-1.4,-6.5*,507*,229
Cc1nc2sc3c(c2c2nnc(SCC(=O)NCc4ccco4)n12)CCCC3,124,1.6,-1.1,-1,-2.7*,618,215
Cc1oc(-c2ccc(Cl)cc2)[n+]([O-])c1C,71,1,0.26,-0.88,-1.6*,527,233
SMILES,Her2 expr inh,PLAP activator,Cav32 inh,M1 agonist,M1 antagonist,M1 antag confirm,mGluR4 antag
Cc1ccc(NC(=O)N2CCCN(Cc3ccc(F)cc3)C2)cc1C,72,0.8,0.16,-0.32,-5.1*,592,283
CC1(C)Nc2ccccc2N(CC(=O)N2CCCCC2)C1=O,96,0.9,0.43,-0.064,-1.3*,687,237
Cc1cc(-n2c(C)cc(C(=O)CSc3ccc4c(c3)OCCO4)c2C)no1,107,0.9,-3.6,0.019,-0.96,/,/
O=S(=O)(c1cccc2nsnc12)N1CCCC1,106,/,0.73,0.32,0.29,/,/
Cn1c(SCC(=O)N2CCN(S(=O)(=O)c3ccc(Cl)cc3)CC2)nc2ccccc21,/,1.7,-0.71,/,/,/,/
CC(/C=C/c1ccco1)=N/NC(=O)Cc1cccs1,/,1.3,1.1,/,/,/,/
O=C(NCCN1CCCC1)c1cc(-c2ccncc2)nc2ccc(S(=O)(=O)N3CCOCC3)cc12,113,1.3,0.18,-1.2,0.054,/,/
O=C(Nc1ccccc1)c1cccc(S(=O)(=O)N2CCCCC2)c1,/,1.1,-1.7,/,/,/,/
COc1cccc(-n2c(SC)nnc2-c2cnccn2)c1,86,/,-0.64,0.68,-3*,622,266
O=C(Nc1ccc(Cl)cc1)c1cc(S(=O)(=O)N2CCOCC2)cs1,/,0.8,-0.4,/,/,/,/
O=C(CN1CCN(c2ccccn2)CC1)N1c2ccccc2Sc2ccc(C(F)(F)F)cc21,106,1.6,-6.2*,-0.3,-4*,450*,171
CSc1nc(SCC(=O)NCc2ccco2)c2c3c(sc2n1)CN(C)CC3,87,/,-0.35,-0.57,-0.72,/,/
COC(=O)c1nnn(-c2nonc2N)c1-c1cccs1,117,0.9,1.2,0.091,-0.13,/,/
Cc1cccn2c(=O)c3cc(C(N)=S)c(=N)n(CCCOC(C)C)c3nc12,100,1.3,-1.1,2,-3.3*,560,211
Cc1ccc(NS(=O)(=O)c2ccc(NC(=O)c3ccc(Br)o3)cc2)c(C)c1,46,1,-2.1,-0.18,1.3,/,/
Cc1c(N(C)C)nc2ccccc2c1N,88,0.8,1.6,0.025,-2.3*,610,231
CCOC(=O)CN(C(=O)CSc1nnc(-c2ccncc2)n1CCCOC)c1ccccc1,/,/,-0.47,/,/,/,/
O=C1CC(N2CCN(c3ccccc3Cl)CC2)C(=O)N1c1cccc(F)c1 (centres undefined),67,1.1,-0.98,0.54,-1.7*,650,229
CC12CN3CC(C)(CN(C1)C3c1ccc(Br)cc1)C2 (centres undefined),102,1.1,/,-0.34,-3.7*,387*,251
Cc1ccc(OCCCC(=O)Nc2ccc(N3CCOCC3)cc2)c(C)c1,74,1,0.87,0.47,-2.3*,603,236
c1ccc(-c2cc3c(N4CCOCC4)ncnc3s2)cc1,66,1.2,0.99,-0.37,-2.6*,497,214
COc1cccc(-n2nnnc2SCC(=O)Nc2nc3c(s2)CCCC3)c1,/,/,-0.93,/,/,/,/
Cc1nn(CCc2n[nH]c(=S)n2-c2ccc(F)c(Cl)c2)c(C)c1[N+](=O)[O-],/,1.2,-0.36,/,/,/,/
COc1ccnc(CS(=O)c2nc3cc(OC(F)F)ccc3[nH]2)c1OC (centres undefined),/,/,-0.059,/,/,/,/
CC(C)Nc1nc(-c2ccccc2)nc(-n2ccnc2)n1,57,0.9,-0.51,6.9e-05,0.41,/,/

# Bioassay records from PubChem BioAssay.
